Results reported in PubChem BioAssay AID720513 (Broad Institute, 2013).
In all, about 2,100 compounds went through this assay and about 480 (23%) were called active. Not shown: some 5% with an inconclusive outcome.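 How the source made its calls: active means fitted curve reaches 40% activation at or below the top valid concentration, in every replicate test; inconclusive means replicate tests disagree on the call; inactive means the rest, including activity in the opposite direction.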 A selection follows. Results with a measured potency or affinity are listed apart.

assay: activators raising PGC1a acetylation in cells, dose response, cell-based, cherry-picked samples, set 6 (AID 720513); settings: U2OS PGC1a acetylation AlphaLISA, overnight, 0 = neutral, -100 = inhibitor control; series mostly up to 19.5 µM;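 further: cells made to overexpress flag tagged PGC1a plus GCN5 acetyltransferase by viral infection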

outcome, inactive:
COc1ccc(-c2[nH]ncc2CN(C)C(C)c2ccon2)cc1F (stereo unspecified)
COc1ccc(OC)c(-n2c(-c3ccc(C)cc3)n[nH]c2=S)c1
COc1cccc(-n2c(-c3cccc(S(=O)(=O)N(C)C)c3)n[nH]c2=S)c1
COc1cccc(Cn2c(NCc3cccnc3)nc3c2c(=O)n(C)c(=O)n3C)c1
COc1cccc(S(=O)(=O)N[C@H]2CC[C@H](CC(=O)NCc3ccc(F)cc3)O[C@@H]2CO)c1
CCn1cc(C(=O)NCc2cccnc2)c2cc(OC)c(OC)cc2c1=O
CCC(C)C(NC(=O)C1CCC(C)CC1)C(=O)NCc1cccnc1 (stereo unspecified)
Cc1ccc(S(=O)(=O)Nc2ccccc2C(=O)NCc2cccnc2)cc1
COc1ccc2nc(NCc3cccnc3)sc2c1
C[C@H]1CN([C@@H](C)CO)C(=O)c2cc(C3=CCCC3)cnc2O[C@@H]1CN(C)C(=O)c1cccnc1
Cc1ccccc1S(=O)(=O)N[C@H]1CC[C@H](CCn2cc(Cc3ccccc3)nn2)O[C@@H]1CO
COc1ccccc1C#Cc1ccc2c(c1)O[C@@H](CN(C)Cc1cccnc1)[C@H](C)CN([C@@H](C)CO)S2(=O)=O
CO[C@H]1CN(C)C(=O)c2cc(NS(=O)(=O)c3cn(C)cn3)ccc2OC[C@@H](C)NC[C@H]1C
CCCCN(c1ccccc1)c1ncnc(N)c1[N+](=O)[O-]
COC(=O)c1cccc(NC(=O)CSc2nnc(C)n2C)c1
COc1ccccc1Nc1nc(NCCC(C)C)nc(N)c1[N+](=O)[O-]
Cn1nnnc1Sc1ncnc2scc(-c3cccc(S(C)(=O)=O)c3)c12
Cc1ccc(C)c(S(=O)(=O)N(C(=O)c2ccncc2)c2ccc(OC(=O)c3ccncc3)cc2)c1
C=CCNC(=O)c1cnn(-c2ccccc2)c1-c1ccccc1
CO[C@@H]1CN(C)C(=O)c2ccc(NC(C)=O)cc2OC[C@@H](C)N(C(=O)Cc2cccnc2)C[C@@H]1C
O=C(Cn1ncc(Cl)c(Cl)c1=O)NCC1CCCCC1
C[C@@H]1CN([C@H](C)CO)C(=O)Cc2cc(NC(=O)CCC(F)(F)F)ccc2O[C@H]1CN(C)S(C)(=O)=O
CCOC(=O)C1=C(Nc2ccccc2)OCC1=O
O=C(NCc1cccnc1)/C(=C/c1ccc(-c2ccc(Cl)cc2)o1)S(=O)(=O)c1ccccc1
CC1=CCC2C(=O)N(c3cccc(C(=O)NCc4ccccc4)c3)C(=O)C2C1 (stereo unspecified)
Cc1ccc(S(=O)(=O)Nc2cccc3c2O[C@H](CN(C)Cc2ccc(Cl)c(Cl)c2)[C@@H](C)CN([C@@H](C)CO)C3=O)cc1
CN(C)c1nc(SCCOC(=O)COc2ccc(Cl)cc2Cl)nc(N(C)C)n1
CCCc1cc(=O)oc2cc(C)cc(O)c12
CC(=O)Nc1ccc2c(CSc3nncs3)cc(=O)oc2c1
COC(=O)[C@]1(Cc2ccccc2)N=C(c2ccc(OCCCO)cc2)O[C@@H]1c1ccccc1CN=[N+]=[N-]
O=[N+]([O-])c1cc(F)c2cccnc2c1O
Cc1ccc2[nH]c3ccccc3c(=O)c2c1
CCN(CC(=O)Nc1ccccc1C(F)(F)F)C(=O)CCSc1ccc(F)cc1
O=C(NCc1cccnc1)C1CC(=O)N(C2CCCCC2)C1 (stereo unspecified)
O=C(CCNNC(=O)c1ccncc1)NCc1ccccc1
O=C(NCc1cccnc1)/C(=C\c1ccc(-c2ccc(Cl)c(Cl)c2)o1)S(=O)(=O)c1ccccc1
O=C(NCc1cccnc1)/C(=C\c1ccc(-c2cccc(Cl)c2)o1)S(=O)(=O)c1ccccc1
O=C(Cc1ccccn1)NCC[C@H]1CC[C@@H](NC(=O)Nc2ccc(C(F)(F)F)cc2)[C@@H](CO)O1
O=C(NC1=NCCS1)C1CC(=O)N(c2ccccc2)C1 (stereo unspecified)
O=C(Nc1cccc2[nH]ncc12)c1ccc(F)cc1
O=C(C[C@@H]1CC[C@@H](NC(=O)C2CCC2)[C@H](CO)O1)NCC1CC1
CCC(=O)Nc1ccc(C(=O)COC(=O)c2sc(C)nc2C)cc1
CC(C)C[C@H]1CNC(=S)N1CC1CCCN1C[C@H](Cc1ccccc1)N1C[C@H](Cc2ccc(O)cc2)N(CC2CCCCCC2)C1=S (stereo partly specified)
CC(N=C1NS(=O)(=O)c2ccccc21)C(=O)NCCCc1ccccc1 (stereo unspecified)
CCOc1ccc2nc(NCCNC(=O)Nc3ccccc3)c(C#N)cc2c1
Cc1ccccc1OCC(O)CNC1CCC(NCC(O)COc2ccccc2C)CC1 (stereo unspecified)
C[C@H](CO)N1C[C@H](C)[C@H](CN(C)C(=O)CN(C)C)Oc2cc(-c3cncnc3)ccc2S1(=O)=O
CCN1CCN(Cc2ccc(NC(=O)c3cc(NC(=O)c4cncc(-c5ccc(C#N)cc5)c4)cc(OC)c3)cc2C(F)(F)F)CC1
COc1ccc(OCCc2nnc(N)s2)cc1
CN(NC(=O)c1ccccc1F)c1nc(C(F)(F)F)nc2ccccc12
C[C@@H](C(=O)Nc1nc2ccc(F)cc2s1)N1C(=O)C2CC=CCC2C1=O (stereo partly specified)
C[C@@H]1CN([C@H](C)CO)S(=O)(=O)c2ccc(C#CC3CCCC3)cc2O[C@H]1CN(C)C
O=C(NCC1CC1)Nc1ccccc1F
C/C=C/c1ccc2c(c1)O[C@@H](CN(C)C(=O)NC(C)C)[C@H](C)CN([C@H](C)CO)S2(=O)=O
Fc1cccc(CN2C[C@@H]3N[C@H](C2)C3c2ccc(-c3ccccc3)cc2)c1 (stereo partly specified)
COc1ccccc1CN1C[C@@H]2N[C@H](C1)C2c1ccc(-c2ccccc2)cc1 (stereo partly specified)
Fc1ccc(-c2ccc(C3[C@@H]4CN(Cc5ccccc5)C[C@H]3N4)cc2)cc1 (stereo partly specified)
COc1cccc(-c2ccc(C3[C@@H]4CN(Cc5cccc(F)c5)C[C@H]3N4)cc2)c1 (stereo partly specified)
COc1cc(CN2C[C@@H]3N[C@H](C2)C3c2ccc(-c3cccc(OC)c3)cc2)cc(OC)c1 (stereo partly specified)
Cc1cccc(-c2ccc(C3[C@@H]4CN(Cc5cccc(F)c5)C[C@H]3N4)cc2)c1 (stereo partly specified)
COc1ccc(-c2ccc(C3[C@@H]4CN(Cc5ccccn5)C[C@H]3N4)cc2)cc1 (stereo partly specified)
